Screening data from PubChem.
Marburg entry inh = qHTS for inhibitors of binding or entry into cells for Marburg Virus | AID 540276, 2011 | Potency, µM (doses to about 37.8 µM), without a hit: at the highest dose activity change, negative = inhibition, usual class: inhibitors | Marburg virus pseudotyped entry inhibition, cell reporter | 300,000 compounds, 1.8% hits; calls by dose curve; tested in HEK293 cells; also: potency is read from the fitted curve at half-maximal effect
Lassa entry inh = qHTS for Inhibitors of binding or entry into cells for Lassa Virus; Lassa virus pseudotype entry inhibition, cell reporter; Potency, µM (top dose mostly 37.9 µM), for inactives: top-dose activity change, negative = inhibition, usual class: inhibitors; 300,000 compounds, 1.2% hits; AID 540256, 2011; calls by dose curve; tested in HEK293 cells; also: potency is read from the fitted curve at half-maximal effect; nearly all actives have a fitted effect of over 50% in size
FMDV antiviral = High Throughput Screening for Foot and Mouth Disease Virus Antivirals; FMDV antiviral cell-based qHTS; Potency, µM (highest dose often 57.9 µM), for the others: top-dose activity change, negative = inhibition, actives largely listed as inhibitors; 410,000 compounds, 1.2% hits; AID 1159524, 2015; calls by dose curve; tested in HEK293T cells; also: read-out not given here; potency is read from the fitted curve at half-maximal effect; nearly all actives have a fitted effect of over 45% in size
Vaccinia mCherry = qHTS for Stage-Specific Inhibitors of Vaccinia Orthopoxvirus: mCherry Reporter Primary qHTS; Vaccinia virus mCherry reporter infection, fluorescence; Potency, µM (titrated, usually from 36.5 µM), without a hit: at the top dose activity change, negative = inhibition, hits mostly inhibitors; 310,000 compounds, 0.63% hits; AID 720579, 2013; calls by dose curve; tested in A549 cells; also: potency is read from the fitted curve at half-maximal effect; nearly all actives have a fitted effect of over 35% in size
HCMV inh = qHTS Assay for inhibitors of the human cytomegalovirus (HCMV) | HFF cells, HCMV-luciferase reporter, 72 h; active compounds read low | activity change, negative = inhibition, % at 57.5 µM | 410,000 compounds, 4.5% hits; in the data active = activity change below about -60%; inconclusive = no clear call, values can overlap the other calls; inactive = above about -39%
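Human foreskin fibroblasts infected with luciferase-reporter HCMV at MOI 1 PFU/cell, compounds at two doses. Luciferase measured 72 h post infection; normalized to buffer-only basal and Salinomycin (10uM) controls.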
Vaccinia Venus = qHTS for Stage-Specific Inhibitors of Vaccinia Orthopoxvirus: Venus Reporter Primary qHTS; 330,000 compounds, 0.46% hits; AID 720580, 2013; Potency, µM (top dose mostly 36.5 µM), without a hit: at the highest dose activity change, negative = inhibition, most hits filed as inhibitors; Vaccinia virus Venus reporter expression, fluorescence; calls by dose curve; tested in A549 cells; also: potency is read from the fitted curve at half-maximal effect; nearly all actives have a fitted effect of over 30% in size
Active calls of the source: *; i = inactive; ? = inconclusive; . = no result given; ! = not active in a repeat; [ ] = dose if it differs, or a comment. Sampled rows, rich in hits. Any-hit rate of the full collection: about 6.5%. % is scaled to controls: 0 for no effect and ±100 for the full control effect.

SMILES	Marburg entry inh	Lassa entry inh	FMDV antiviral	Vaccinia mCherry	HCMV inh	Vaccinia Venus
Clc1ccc2nc(-c3ccc(Br)o3)c(Nc3ccc4c(c3)OCCO4)n2c1	13%[46.1 µM]	26%[46.1 µM]	-3%	-6%	9	-7%
COc1ccc(CC(=O)Nc2ccc3nc(Nc4ccc(OC)cc4)cc(C)c3c2)cc1	.	11%[46.1 µM]	-29%	-25%	-86*	-18%
O=c1[nH]c2ccccc2cc1CN(c1ccccc1)S(=O)(=O)c1ccccc1	?	17%	0%	i	-64*	-20%
CC[C@@H](C(=O)[C@@H](C)[C@@H](O)[C@H](C)[C@@H]1O[C@@H]([C@@H](CC)C(=O)O)CC[C@@H]1C)[C@H]1O[C@]2(C=C[C@@H](O)[C@]3(CC[C@@](C)([C@H]4CC[C@](O)(CC)[C@H](C)O4)O3)O2)[C@H](C)C[C@@H]1C	.	.	?	2.5µM*	-98*	11µM*
N#C/C(C(=O)NCc1ccccc1)=C1\S[C@H](CCO)C(=O)N1c1ccccc1	-5%[46.1 µM]	.	.	.	.	.
COc1ccc(Cn2ccnc2SCC(=O)Nc2cc(C(F)(F)F)ccc2Cl)cc1	.	-8%[46.1 µM]	-3%	-2%	-11	-10%
COc1ccc(C2C(C#N)=C(N)Oc3c2ccc2cccnc32)cc1OC (configuration not stated)	?	?	3%	8.9µM*	-101*	?
CC(C)n1cc(/C=C2/NC(=O)NC2=O)c2ccccc21	5%[46.1 µM]	10%	-17%	?	7	-19%
C[C@H]1CN(Cc2ccccc2)C(=O)[C@H]1CC(=O)Nc1ccccc1	.	-9%[46.1 µM]	.	.	.	.
CN1c2ccccc2[C@]23CCN(S(=O)(=O)C(F)(F)F)C2=Cc2ccccc2[C@H]13	.	.	.	.	4	.
CCCC[C@@H](C)C[C@@H](C)C(=O)N(C)[C@@H](CC(C)C)C(=O)N[C@H](C(=O)N(C)[C@H](C(=O)N1C[C@@H](O)C[C@H]1C(=O)N1C(=O)C=C[C@@H]1C)C(C)C)C(C)OC(C)=O (some centres not stated)	.	.	?	?	.	10µM*
COc1ccc(-c2nc3sc(CCNC(=O)c4ccc(C(C)(C)C)cc4)c(C)n3n2)cc1	.	7%[46.1 µM]	30%	-4%	47	-5%
COc1ccc(Nc2ncnc3c2nc2n3CCCC2)cc1Cl	.	15%[46.1 µM]	14%	0%	173	-16%
C/C(=C\c1ccco1)CN1CCOc2ccc(C(C)(O)COc3ccccc3)cc2C1 (configuration not stated)	.	.	-8%	-11%	.	5%
Cc1ccc(C(=O)Nc2ccccc2N2CCCCC2)o1	.	.	?	.	-61*	.
CCCCCc1ccc(CC(=O)Nn2c(C)nc3ccccc3c2=O)cc1	1%	-19%	.	-30%	-69*	-25%
O=C(O)COc1ccc(-c2nccc(-c3ccccn3)n2)cc1	-14%[46.1 µM]	?	?	10%	-71*	3%
CCOc1ccc(C(=O)NCc2nnnn2-c2ccc(C)c(C)c2)cc1OCC	.	-1%[46.1 µM]	-16%	-16%	10	-17%
Cc1ccc(S(=O)(=O)N2CCN(Cc3ccccc3)CC2)c(C)c1N(C)S(=O)(=O)c1ccccc1	?	?	-28%	-25%	-81*	-19%
CCc1ccc(CCC(=O)Nc2sc3c(c2C#N)CCCC3)o1	2.3µM*	?	-7%	.	-75*	.
Cc1oc(-c2ccccc2NC(=O)c2ccsc2)nc1CN(C)CC1CC=CCC1 (configuration not stated)	.	.	-13%	-8%	.	8%
COc1ccc2c(c1)CCc1cnc(-n3ncc(C(=O)N(C)CC4CCCN(C)C4)c3C)nc1-2 (configuration not stated)	.	.	-6%	-8%	.	-8%
CCOC(=O)c1ccc(N2C(=O)c3[nH]nc(-c4ccc(OC)cc4)c3C2c2ccccc2Cl)cc1 (configuration not stated)	3%[46.1 µM]	15%[46.1 µM]	?	?	11	-22%
O=C(Nc1ccccc1)Nc1ccc(Br)cc1F	-9%	?	48%	i	-16	-2%
CC(=O)Nc1cc(N=Cc2ccc(O)cc2O)c(Cl)cc1Cl	?	-15%	-19%	-9%	.	46%
COc1ccc(CN2C[C@]3(CO)OC(CO)C[C@H]3[S+]2(=O)[O-])cc1 (some centres not stated)	.	5%[46.1 µM]	.	.	.	.
Clc1ccc(COC(Cn2ccnc2)c2ccc(Cl)cc2Cl)cc1 (configuration not stated)	-40%	-29%	32µM*!	-10%	-23	?
COc1cccc(NC(=O)N(C)C[C@H]2Oc3cc(C#Cc4ccncc4)ccc3S(=O)(=O)N([C@H](C)CO)C[C@H]2C)c1	.	.	91%	?	-109*	?
